Source: PubChem (National Center for Advancing Translational Sciences (NCATS))
DT40 TDP1 CPT: growth inhibition of DT40 Tdp1-/-;hTDP1 cells with camptothecin (screen for TDP1 inhibitors) | chicken DT40 Tdp1-/-;hTDP1 cells + 20 nM CPT, ATP luminescence, 48 h | Potency, µM (titrated, usually from 46.2 µM), for inactives: top-dose activity change, negative = growth inhibition, usual class: inhibitors | AID 686979 | hit rate 12% among 420,000; note: potency is the fitted concentration of half-maximal effect; nearly all actives have a fitted effect of over 55% in size
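Chicken DT40 Tdp1-/- cells complemented with human TDP1, 400 cells/well, exposed to compounds plus 20 nM camptothecin for at least 48 h at 37 C; viability read as ATP content by CellTiter-Glo luminescence.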
IL1B secr inh: blocks inflammasome-driven IL-1 beta release. THP-1 LPS/ATP IL-1B secretion, AlphaLISA, 16 h; stronger effect = lower value. activity change, % at 57.5 µM. hit rate 4.7% among 360,000. AID 743279; in the data active = activity change below about -50%; inconclusive = mostly about -30% to -49%
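THP-1 cells pretreated 1 hr with compounds (up to 57.5 uM final), then stimulated with LPS (250 ng/mL final) plus ATP (1.25 mM final); secreted IL-1B measured by AlphaLISA after 16 hr, decreased signal indicating inhibition.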
ELG1 DNA repair: blocks ELG1-dependent DNA repair in HEK293T cells; HEK293T ELG1-luciferase reporter, luminescence, 16 h; DNA damage induced by 5-fluorouridine; Potency, µM (doses to about 46.1 µM), inactives show top-dose activity change, negative = inhibition, usual class: inhibitors; hit rate 2.3% among 330,000; note: potency is the fitted concentration of half-maximal effect; nearly all actives have a fitted effect of over 55% in size
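HEK293T cells expressing luciferase-tagged ELG1 (2,000/well) received 5-Fluorouridine plus compound or DMSO for 16 hr at 37 °C. Luciferase was read by ONE-Glo luminescence after 30 min at room temperature.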
DT40 TDP1 no CPT: qHTS for Inhibitors of human tyrosyl-DNA phosphodiesterase 1 (TDP1): qHTS in cells in absence of CPT; Potency, µM (doses to about 46.2 µM), for inactives: top-dose activity change, negative = growth inhibition, usual class: inhibitors; DT40 Tdp1-/- hTDP1 cells, no CPT, ATP luminescence, 48 h; hit rate 15% among 420,000; note: potency is the fitted concentration of half-maximal effect; nearly all actives have a fitted effect of over 55% in size
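Compound effects on proliferation are scored in DT40 Tdp1-/-;hTDP1 cells in the absence of CPT. ATP levels (CellTiter-Glo luminescence) are recorded after a ≥48 hr, 37 °C incubation.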
Giardia killer: Giardia lamblia killing; hit rate 0.15% among 340,000; AID 540267; Giardia lamblia trophozoite viability; activity change, % at 7.66 µM, hits read low; in the data active = activity change below about -80%; inconclusive = between about -30% and that limit;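 note: parasites exposed to compound for two days anaerobically before the ATP read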
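Compounds were tested on trophozoites seeded at 100 cells/well and held 48 hrs at 37 deg C anaerobically. An ATP-based luminescent kit measured the remaining live cells.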
TDP1 block: inhibitors of human tyrosyl-DNA phosphodiesterase TDP1. Q9NUW8. recombinant TDP1, AlphaScreen DNA substrate cleavage. Potency, µM (series often up to 130 µM), for inactives: at the highest dose activity change, negative = inhibition, actives largely listed as inhibitors. hit rate 0.28% among 350,000. AID 485290; note: potency is the fitted concentration of half-maximal effect; nearly all actives have a fitted effect of over 40% in size
Target sequence (Q9NUW8 whole entry, looked up): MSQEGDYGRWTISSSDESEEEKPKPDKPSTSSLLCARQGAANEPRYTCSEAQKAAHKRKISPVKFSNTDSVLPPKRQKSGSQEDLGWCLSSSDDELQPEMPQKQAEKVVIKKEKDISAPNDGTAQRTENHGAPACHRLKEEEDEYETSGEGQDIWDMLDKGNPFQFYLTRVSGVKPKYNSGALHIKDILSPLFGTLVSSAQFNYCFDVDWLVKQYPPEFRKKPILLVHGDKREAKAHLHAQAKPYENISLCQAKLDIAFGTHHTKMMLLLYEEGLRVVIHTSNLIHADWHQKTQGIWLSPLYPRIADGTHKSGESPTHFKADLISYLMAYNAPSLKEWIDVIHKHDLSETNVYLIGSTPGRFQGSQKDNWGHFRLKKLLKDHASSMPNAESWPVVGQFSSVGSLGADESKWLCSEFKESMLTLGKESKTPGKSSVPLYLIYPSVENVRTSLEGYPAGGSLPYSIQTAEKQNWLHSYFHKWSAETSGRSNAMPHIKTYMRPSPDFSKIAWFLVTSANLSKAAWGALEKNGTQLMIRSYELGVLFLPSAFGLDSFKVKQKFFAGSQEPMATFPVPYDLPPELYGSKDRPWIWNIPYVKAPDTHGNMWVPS
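E. coli-derived human Tdp1, 1 nM final. Cpd preinc 15 min RT; substrate 15 nM final, 5 min RT; AS bead mix 10 ug/ml final, 10 min RT. Signal loss = tyrosine-FITC cleavage. No-enzyme wells = max signal.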
* = called active by the depositor; ? = inconclusive; · = no result shown; [ ] = dose if it differs, or a comment. The list is not random: actives were taken first. Their share in the collection is about 19%. Unless noted, calls come from the whole dose curve; as a rule, active = well fitted curve in the direction sought with a large enough effect; inconclusive = small, poorly fitted or top-dose-only effect, or another doubt; inactive = no such curve, though single readings can be large; an effect the other way counts as inactive or inconclusive. % is set by controls: 0 for no effect and ±100 for the full control effect.

SMILES	DT40 TDP1 CPT	IL1B secr inh	ELG1 DNA repair	DT40 TDP1 no CPT	Giardia killer	TDP1 block
CCc1cc2c(=O)c(-c3nc4ccccc4n3C)c(C)oc2c(CN2CCN(C)CC2)c1O	·	·	-14%	·	·	4%[56.1 µM]
Cc1cccc2nc(CNC(=O)CN3Cc4cc(Cl)ccc4OC(C)C3)cn12 (stereo not given)	4.1µM*	·	·	5.8µM*	·	·
COc1ccc(Cn2nnnc2CN(Cc2cc3ccc(C)cc3[nH]c2=O)C2CCCC2)cc1	9.2µM*	-25	13µM*	13µM*	-4	8%
CC(C)[C@H](NC(=O)c1ccc(Cl)cc1)C(=O)OCC(=O)N1CCN(c2ccccc2)CC1	?	-18	?	21µM*	-6	2%
COc1ccc(C(C(=O)Nc2ccc(F)cc2)N2CCN(CC(=O)N3CCCC3)CC2)cc1 (stereo not given)	6%	-9	·	4%	·	·
CCN1CCN(CCCNC(=O)Cn2nc(C)n3c(cc4c(OC)cccc43)c2=O)CC1	2%	·	·	-4%	·	-2%
CCOC(=O)Nc1sc2nc(C)cc(C)c2c1-n1cccc1	23µM*	-11	?	9.2µM*	3	1%
O=S(=O)(c1ccccc1)N1CCC[C@@]2(CCN(C(c3ccccc3)c3ccccc3)C2)C1	21%	·	·	2%	·	·
N/C(=N\N=C\c1ccnc2ccccc12)SC1CC(=O)N(c2ccc(Br)cc2)C1=O (stereo not given)	?	0	0%	15µM*	5	3%
C=C(C)C(=O)/C=C/CCC/C=C/C(=O)OCC	·	·	·	·	·	7%
Cc1cc(C)nc(SC2CC(=O)N(c3ccc(Cl)cc3)C2=O)n1 (stereo not given)	?	15	7%	21µM*	-4	·
COc1ccc(C2=CC(=O)C[C@H](c3ccc(F)cc3)C2)cc1F	21µM*	0	?	?	3	0%
CN(C(=O)COC(=O)C1COc2ccccc2O1)c1c(N)n(Cc2ccccc2)c(=O)[nH]c1=O (stereo not given)	0%	14	10%	4%	-18	0%
CCC(C)NCCOCCOc1ccc(Br)cc1 (stereo not given)	?	?	-1%	23µM*	-23	-5%
Cc1ccc(NC(=O)CC2=NC(=O)C(CC(=O)Nc3ccccc3F)S2)cc1 (stereo not given)	?	-29	15%	18µM*	-13	1%
Cc1cccc(Nc2nc(Cl)ncc2F)c1C	10%	20	?	1%	-17	·
S=C1NC[C@H](CC2CCCCC2)N1CCc1cccc2ccccc12	?	21	-14%	?	-13	-8%
O=C(CC1N=C2c3ccccc3N=C(SCc3ccc(Cl)cc3)N2C1=O)NCCc1ccccc1 (stereo not given)	?	·	·	?	·	6%
Cc1ccc(/C=N/N2CCN(Cc3ccc(C)cc3)CC2)cc1	1%	2	-11%	-12%	22	7%
COc1ccc(Nc2ncnc3c2cnn3C)c(OC)c1	-5%	·	·	-11%	·	3%
CCCN1CCN(c2nnc(-n3cccc3C(=O)Nc3cc(Cl)ccc3C)s2)CC1	?	·	·	?	·	8%
C/C(=N\NC(=O)c1c(Cl)c(C)nn1C)c1ccc(NC(=O)C2CCC2)cc1	0.65µM*	101	-20%	0.37µM*	-9	-5%
CCn1ccc2cc(S(=O)(=O)N3CCC(C(=O)NCc4ccc(OC(C)C)cc4)CC3)ccc21	?	·	·	-28%	·	1%
CC(/C=N/NC(=O)c1ccccc1F)=C\c1ccccc1	-19%	-11	?	?	-1	2%[56.1 µM]
NC(Cc1cnc[nH]1)c1csc(Nc2ccc(C(F)(F)F)cn2)n1 (stereo not given)	-21%	22	·	-26%	·	·
SMILES	DT40 TDP1 CPT	IL1B secr inh	ELG1 DNA repair	DT40 TDP1 no CPT	Giardia killer	TDP1 block
CN(CC(=O)Nc1ccc(F)cc1)C(=O)COC(=O)CN1C(=O)NC2(CCCC2)C1=O	0%	-3	20%	-9%	4	1%
CNc1nc(C#N)nc(Nc2ccccc2)n1	·	·	·	·	·	10%
COc1ccc(-c2ccc(C3C4C=CCC(C)C4C(=O)N3Cc3ccccc3)c(F)c2)cc1 (stereo not given)	·	·	·	·	3	8%
CCN(CC)c1ccc(/C=N/NC(=O)Nc2nonc2N)cc1	-9%	-28	?	-19%	14	5%
COc1ccc(C(c2sc3ncnn3c2O)N2CCN(c3ccccc3F)CC2)cc1OC (stereo not given)	12µM*	-3	?	21µM*	-8	5%
CCOC(=O)Oc1c(OC)cc(C(=O)O[C@@H]2C[C@@H]3CN4CCc5c([nH]c6cc(OC)ccc56)[C@H]4C[C@@H]3[C@H](C(=O)OC)[C@H]2OC)cc1OC	23µM*	0	?	13µM*	-5	·
C=CCC[C@@H](Cc1ccc(F)cc1)C(=O)OC[C@@H](Cc1c[nH]c2ccccc12)NC(=O)[C@@H](CC=C)CC(=O)N[C@H](CO)Cc1ccccc1	?	-7	-8%	?	?	1%
C=CC[C@H](CC(=O)N(CCO)Cc1ccccc1)C(=O)N[C@H](COC(=O)[C@@H](CC=C)CC(=O)OC(C)(C)C)Cc1ccccc1	15µM*	-80*	?	13µM*	-4	0%
O=C(Cc1n[nH]c(=O)c2ccccc12)OCC(=O)c1ccc2c(c1)OCCO2	0.92µM*	64	?	1.3µM*	11	6%
COc1ccc2nc3cc(Cl)ccc3c(Nc3ccc(O)c(CN4CCN(C)CC4)c3)c2c1	1.8µM*	-114*	·	1.5µM*	?	·
COc1ccc(C(=O)NC(=S)Nc2ccc(CN3CCOCC3)cc2)cc1Br	?	-1	23µM*	10µM*	37	10%
CCc1nnc2sc(-c3cc(-c4ccccc4)nc4ccccc34)nn12	35µM*	14	-27%	?	-3	0%
CCn1c(SCC(=O)N2CCCCC2C)nc2ccsc2c1=O (stereo not given)	10µM*	4	-27%	?	15	5%
CCc1nc2c(OCc3ccccc3)cccn2c1N(C)C(=O)COc1ccccc1	23µM*	14	·	?	·	·
Cc1ccccc1-c1cc(C(=O)NCc2cccc(C(F)(F)F)c2)nn1CC1CC(c2cccc([N+](=O)[O-])c2)=NO1 (stereo not given)	?	-1	-7%	23µM*	-13	1%
